Screen size: about 220,000 compounds; about 530 (0.24%) were called active. This excerpt belongs to a sample that is enriched for actives. Potency and affinity values are given separately. Unmarked numbers belong to inactive results. No stated cut-off is given here; in the data, active means inhibition above about 13%; inconclusive means no clear call, values can overlap the other calls; inactive means below that.

Sequence of Bifunctional protein GlmU (Mycobacterium tuberculosis (strain ATCC 25618 / H37Rv)) (P9WMN3 whole entry, looked up): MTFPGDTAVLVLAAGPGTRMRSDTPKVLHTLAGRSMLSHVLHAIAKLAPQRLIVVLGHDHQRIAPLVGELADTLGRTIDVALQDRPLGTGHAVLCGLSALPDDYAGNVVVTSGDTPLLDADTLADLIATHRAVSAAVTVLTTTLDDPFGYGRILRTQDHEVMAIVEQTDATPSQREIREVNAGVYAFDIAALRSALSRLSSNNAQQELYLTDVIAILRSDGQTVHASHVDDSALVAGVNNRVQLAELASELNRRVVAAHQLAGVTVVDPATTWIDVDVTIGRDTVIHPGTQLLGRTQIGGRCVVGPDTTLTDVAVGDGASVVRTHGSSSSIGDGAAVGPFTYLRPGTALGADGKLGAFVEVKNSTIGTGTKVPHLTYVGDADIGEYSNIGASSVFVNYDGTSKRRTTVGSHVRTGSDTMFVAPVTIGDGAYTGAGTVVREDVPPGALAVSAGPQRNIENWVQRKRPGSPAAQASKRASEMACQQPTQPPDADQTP

The test has as its target Bifunctional protein GlmU (Mycobacterium tuberculosis (strain ATCC 25618 / H37Rv)) (UniProt P9WMN3). Kind of test: inhibition of mycobacterial GlmU enzyme – biochemical, glucosamine-1-phosphate acetyltransferase (AID 1376).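 Further: 0% = complete reaction with vehicle and 100% = reaction without substrate.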 To be noted: M. tuberculosis GlmU acetyltransferase enzyme assay; hits give high values;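 tested at 30 µM in the primary screen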.
As to `CCn1ncc(/C=C2/SC(=S)NC2=O)c1C`, the inhibition was 11.3%.
Turning to `CCC(C)(C(=O)NC1CCCC1)N(C)C(=O)c1ccccn1` (stereo unspecified), the inhibition was -5.14%.
Regarding `Cc1cccc(C2C3=C(Nc4[nH]n(-c5ccccc5)c(=O)c42)c2ccccc2C3=O)c1` (stereo unspecified), the inhibition is 14.6% (active).
Then `CC(C)CC12CN3CCN(CC(C3)/C1=N/O)C2`, with 0.59%.
For the molecule `COc1ccc(OC)c(-c2oc3ccccc3c(=O)c2O)c1`, the inhibition was 0.78%.
Then `COc1cccc(Nc2ccccc2C(=O)O)c1`, with -2.96%; and `C/C=C1/CN2[C@@H]3C4CO[C@@H]3c3c([nH]c5cc(OC)ccc35)[C@@H]2CC14` (stereo partly specified), with 4.24%.
Then `CC(C)Oc1ccc(C(=O)N2CCCC2C(=O)O)cc1` (stereo unspecified), with 1.48%; and `CCOc1ccc(OCC(=O)c2c(O)c3ccccc3oc2=O)cc1`, with 14.2% (active); and `Cc1cc(C)c(C#N)c(SCC(=O)c2ccccc2)n1`, with 2%.
For `N#CCCN(Cc1cccnc1)C(=S)NC(=O)C1CC1`, the inhibition was -4.01%.
For `COc1ccc(N2C(=O)C(Cl)=C(Nc3ccccc3OC)C2=O)cc1`, the inhibition was 3.86%.
Turning to `O=c1/c(=C/c2ccccc2)sc2nnc(-c3cccs3)n12`, the inhibition was 0.67%.
As for `Cc1ccsc1/C=N/NC(=S)NCc1ccccc1`, the inhibition is 0.62%.
Turning to `CC1=CC(C)(C)N(C)C(=O)N1c1ccc(Cl)cc1`, the inhibition was -0.04%.
Regarding `N#Cc1cccc(N=c2ssnc2Cl)c1`, the inhibition is -3.05%.
On to `O=C1N[C@@H](Cc2ccccc2)C(=O)N2[C@@H]1C[C@@]1(Br)c3ccccc3N(S(=O)(=O)c3ccccc3)[C@@H]21`, for which the inhibition is 3.3%.
Then `O=C(O)C[C@@H]1C(=O)O[C@@H]2C(COC(=O)c3cc(O)c(O)c(O)c3)O[C@@H](OC(=O)c3cc(O)c(O)c(O)c3)[C@@H](OC(=O)c3cc(O)c(O)c4c3[C@H]1[C@H](O)C(=O)O4)[C@H]2OC(=O)c1cc(O)c(O)c(O)c1` (stereo partly specified), with 67.3% (active).
`O=C(/C=C/c1ccco1)Oc1cccc2cccnc12`: the inhibition is 14.7% (active).
The result for `CC(C)(C)OC(=O)N/N=C\c1ccc[nH]1` reads -8.2%; that for `COc1ccc(NC(=O)/C(Cl)=C(/Cl)S(=O)Cc2ccc(Cl)cc2)cn1` (stereo unspecified), 11.8%.
Regarding `COc1ccc(S(=O)(=O)N2CCOCC2)cc1NC(=O)COC(=O)c1ccc(C)s1`, the inhibition is 0.67%.
Take `O=C(NC(Oc1ccccc1)C(Cl)(Cl)Cl)c1ccccc1` (stereo unspecified): the inhibition was 2.49%.
Take `C=CC1CN2CCC1CC2c1[nH]c2ccccc2c1CCO` (stereo unspecified): the inhibition was -1.33%.
`Cc1cc2nc(-c3ccc(SCc4ccc(C#N)cc4)nc3)[nH]c2cc1C`: the inhibition is 0.22%.
For `O=S1(=O)c2ccccc2N=NN1Cc1ccc(Cl)cc1`, the inhibition was 8.76%.
As for `COc1ccc(CC(=O)Nc2c3c(nn2-c2cccc(C)c2C)CS(=O)C3)cc1` (stereo unspecified), the inhibition was 0.63%.
With `COc1ccc(CNC(=O)COC(=O)c2c[nH]c(=O)[nH]c2=O)cc1OC`, the inhibition is -0.09%.
In the case of `COc1ccc(CCn2c3c(c(=O)[nH]c2=O)C(NC(=O)c2cccs2)(C(F)(F)F)C(=O)N3)cc1OC` (stereo unspecified), the inhibition was 13.3% (active).
For the molecule `COC(=O)c1ccc2c(=O)sc(N3CCC(C(N)=O)CC3)nc2c1`, the inhibition was -0.93%.
Then `Cc1cc(N2CCN(C(=O)c3ccco3)CC2)n2nc(-c3cccc(Cl)c3)cc2n1`, with 14.1% (active); and `O=C(NC1CC1)C1Nc2ccc(OC(F)(F)F)cc2C2C=CCC12` (stereo unspecified), with -0.17%; and `COc1ccc(CN2C(=O)NC(=O)/C(=C/c3ccc([N+](=O)[O-])o3)C2=O)cc1`, with 19.9% (active).
As for `COc1ccc(COc2ccccc2C(N)=O)cc1F`, the inhibition was 3.33%.
In the case of `Cc1cc(C)c(Nc2cc(S(=O)(=O)O)c(N)c3c2C(=O)c2ccccc2C3=O)c(C)c1`, the inhibition was 17.5% (active).
Then `COc1cc(/C=C2/C(=N)N3C=CSC3=NC2=O)ccc1OCCCOc1ccccc1C`, with -3.86%; and `CCCCn1c(SCC(=O)N2CCCCC2C)nc2cc(S(N)(=O)=O)ccc21` (stereo unspecified), with -1.4%.
Turning to `C=CCOc1ccc(Br)cc1/C=C1/SC(=Nc2ccc(C(=O)O)cc2)NC1=O`, the inhibition was 15.9% (active).
For `N#Cc1ccc2ccn(CC(=O)NC3CCCCCC3)c2c1`, the inhibition was 6.23%.
For `COC(=O)CC1C(=O)NCCN1C(=O)CSc1nnnn1-c1ccc(OC)cc1` (stereo unspecified), the inhibition was -2.52%.
For `C=CCn1c(Sc2ncc([N+](=O)[O-])s2)n[nH]c1=O`, the inhibition is 7.87%.
`CC(=O)NC1=NC(=O)/C(=C/c2cc(C)n(-c3ccc(NC(C)=O)cc3)c2C)S1`: the inhibition was 3.45%.
The result for `CC1CCc2c(sc3ncnc(NS(=O)(=O)c4cccs4)c23)C1` (stereo unspecified) reads 0.41%.
Then `CCCS(=O)(=O)Nc1cccc(-c2nc3cccnc3s2)c1`, with 3.55%; and `O=C1N=c2ccccc2=C1c1sc(NS(=O)(=O)c2ccccc2)nc1O`, with 13.8% (active); and `CCn1c2ccccc2c2cc(/C=N/n3c(-c4cc(C)[nH]n4)n[nH]c3=S)ccc21`, with 2.92%.
The result for `OCC#CC[N+]1(CC#Cc2ccccc2)CCOCC1` reads -6.73%; that for `C=CCOc1c2ccc(C(=O)NCc3ccc(C)cc3)cc2nn1C`, 1.15%.
Regarding `O=C(NCc1n[nH]c(=S)n1-c1ccc(F)cc1)c1ccco1`, the inhibition was 3.33%.
Take `Cc1nc(NC(=O)COc2ccccc2)sc1C(=O)Nc1ccccc1`: the inhibition is 6.13%.
Consider `O=C1/C(=C\c2ccc(Br)o2)Cc2ccccc21`, for which the inhibition was 8.39%.
Then `Cc1cccc(C)c1NC(=S)N/N=C1\CC2CC=CC12` (stereo unspecified), with 14.2% (active); and `COc1cccc(C(=O)CSc2nnc(-c3cccs3)o2)c1`, with 4.7%.
In the case of `COc1ccc(S(=O)(=O)NCC2CCCN(C(=O)CNC(C)=O)C2)cc1` (stereo unspecified), the inhibition was -0.35%.
The result for `CCOC(=O)Cc1c(C)[nH]n(-c2ccccc2)c1=O` reads 0.6%; that for `O=c1c(C(c2ccc(Cl)cc2)c2c(O)nc3n(c2=O)CCS3)c(O)nc2n1CCS2`, 9.88%.
For the molecule `COc1ccc(NC2=NC3(CCCCC3)N=C(N)N2)cc1`, the inhibition is 26% (active).
Take `COc1ccc(C(=O)CSc2n[nH]c(-c3ccco3)n2)cc1`: the inhibition is 4.52%.
Take `COc1cc2cccc(OC)c(=O)c2c(O)c1OC`: the inhibition is -3.83%.
For `CCCCOC(=O)CSc1nc2ccccc2o1`, the inhibition is 6.41%.
As for `Cn1c(=NC(=O)CN2C(=O)C3CC=CCC3C2=O)sc2ccccc21` (stereo unspecified), the inhibition was -0.18%.
`COc1ccc(Nc2cccc(Cl)c2)c(C(=O)O)c1`: the inhibition was 13.1% (active).
The result for `O=C1/C(=C/c2ccco2)SC(=S)N1C1CCS(=O)(=O)C1` (stereo unspecified) reads 5.66%; that for `COC(=O)C1(CO)NC(c2cccs2)C2C(=O)N(c3ccccc3)C(=O)C21` (stereo unspecified), -2.08%.
As to `Cc1cc(C)n(-c2ccc(Oc3ccccc3)c(S(=O)(=O)O)c2)n1`, the inhibition was 12.6%.
For `CC1(C)Cc2c(C#N)c(N)n(-c3ccccc3)c(=O)c2CO1`, the inhibition is -3.12%.
For the molecule `COc1ccc2c(c1)CCc1c(C(=O)N3CCc4ccccc4C3)noc1-2`, the inhibition was 5.33%.
Turning to `COc1ccc(/C=C2\SC(=O)N(CC(=O)NNC(=O)c3ccccc3O)C2=O)cc1`, the inhibition is 6.62%.
Turning to `Cc1ccc(NC(=O)Cc2sc(C)nc2-c2ccc(C)cc2)cc1`, the inhibition is -0.58%.
As for `CCC(=O)NC1=C(NC(C)c2ccccc2)C(=O)c2ccccc2C1=O` (stereo unspecified), the inhibition was 4.92%.
Then `COc1ccc2ccccc2c1C1CC(=O)N2CN(C)CSC2=C1C#N` (stereo unspecified), with 13.8% (active); and `COC(=O)C1NN=C(C(=O)c2ccccc2)C1c1ccccc1` (stereo unspecified), with -3.17%.
`Cc1ccc(C2=NC(=O)/C(=C/c3cc(O)c(O)c(Br)c3)S2)cc1`: the inhibition was 17.7% (active).
The result for `CCOC(=O)c1cnc2c(c(C)nn2C)c1Oc1ccccc1F` reads 3.91%; that for `CCSc1nnc(NS(=O)(=O)c2ccc(C)cc2)s1`, -1.65%; that for `CC12CCC(C(=O)NNc3ccccc3)(OC1=O)C2(C)C` (stereo unspecified), -5.23%.
Turning to `CC(=O)Nc1ccc(/C(C)=N/NC(=O)c2ccncc2)cc1`, the inhibition was 1.93%.
Turning to `CCSc1nc2c(c(=O)[nH]c(=O)n2C)n1CC(O)COc1ccccc1` (stereo unspecified), the inhibition was -3.27%.
With `CCc1ccc(C(=O)CN2CCSC2=N)cc1`, the inhibition was -4.03%.
Turning to `O=S(=O)(N1CCOCC1)n1cnc2ccccc21`, the inhibition is 3.88%.
Regarding `O=C(NC1(C(F)(F)F)NC(=O)N(c2ccc(F)cc2)C1=O)c1cccs1` (stereo unspecified), the inhibition is -0.58%.
Take `CC(C)N1CCc2c(sc(NC(=O)c3nc4ccccc4s3)c2C(N)=O)C1`: the inhibition is 13.7% (active).
As to `COc1ccc(C/C(C)=N/NC(=S)Nc2ccccc2F)cc1`, the inhibition was -0.55%.
With `Cc1ccc(C)n1-c1sc2c(c1C(=O)O)CCCC2`, the inhibition is 11.2%.
Then `CCc1ccc(N(CC(=O)NCc2ccc(F)cc2)C(=O)c2csnn2)cc1`, with 1.98%.
Then `Cc1sc2nc(C3CCCCC3)nc(SCC(=O)N3CC(=O)Nc4ccccc43)c2c1C`, with -0.32%; and `NCCN1CCN(CCN)CC1`, with -1.39%.
For `CN(C)c1ccc(-c2nc3ccccc3n2C)cc1`, the inhibition was 3.52%.
The result for `OCCC1CN(CC(c2ccccc2)c2ccccc2)CCN1C1CCCC1` (stereo unspecified) reads -0.28%; that for `CCN(CC)C(=S)SCC(=O)c1ccccc1`, 2.19%.
Regarding `Oc1ccc(N=Nc2c(O)ccc3ccccc23)cc1`, the inhibition was 0.98%.
For the molecule `O=C(CCn1c(=O)[nH]c2ccccc2c1=O)N1CC=C(c2ccccc2)CC1`, the inhibition was 1.07%.
`Cc1ccc([N+](=O)[O-])cc1N=Nc1c(-c2ccc([N+](=O)[O-])cc2)[nH]n(C(N)=S)c1=O`: the inhibition is 0.14%.
For the molecule `O=C(CN(Cc1cccs1)C(=O)CNS(=O)(=O)c1ccc(F)cc1)NCC1CCCO1` (stereo unspecified), the inhibition was 3.23%.
`CCSc1ccccc1C(=O)NC1CCCCC1`: the inhibition was 2.94%.
In the case of `O=C(Nc1ccncc1)C1CCCN(S(=O)(=O)c2cccc3cccnc23)C1` (stereo unspecified), the inhibition was -3.59%.

What is called inhibition is the relative decrease from the control value, in per cent.

Source of the values: PubChem BioAssay AID1376 (SRMLSC, 2008).
